# Only some compounds are listed: those with a hit (about 13% of all), similar ones and a draw of the others.
# HCMV inh: inhibitors of human cytomegalovirus | HFF cells, HCMV-luciferase reporter, 72 h; active compounds read low | activity change, negative = inhibition, % at 57.5 µM | 410,000 compounds, 4.5% hits | AID 1259415; in the data active = activity change below about -60%; inconclusive = no clear call, values can overlap the other calls; inactive = above about -39%
#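 Inhibition of viral replication was scored as loss of reporter luminescence in HFFs infected with HCMV-luciferase (MOI 1 PFU/cell) for 72 h; compounds tested at 2 doses, normalized to buffer and Salinomycin controls.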
# Pf growth 96h: inhibits malaria parasite growth, 96 h; P. falciparum luciferase reporter growth, 96 h; Potency, µM (titrated, usually from 28.7 µM), without a hit: top-dose activity change, negative = inhibition, hits mostly inhibitors; 320,000 compounds, 6.9% hits; also: potency is read from the fitted curve at half-maximal effect
#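 Plates of compound plus infected erythrocytes (2% hematocrit, 0.05% parasitemia final) incubate 96 hours, 37 C, 5% CO2. Detection reagent added; reduced luminescence from the parasites' luciferase reporter flags inhibition.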
# Pf growth 48h: inhibits P. falciparum growth in the first generation, 48 h; P. falciparum luciferase growth in erythrocytes, 48 h; Potency, µM (doses to about 28.7 µM), without a hit: top-dose activity change, negative = inhibition, most hits filed as inhibitors; 310,000 compounds, 5.9% hits; AID 504832; also: potency is read from the fitted curve at half-maximal effect
#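 Read-out is firefly luciferase luminescence from an integrated reporter in P. falciparum, so falling signal marks reduced parasite growth. Infected erythrocytes were at 2% hematocrit and 0.1% parasitemia (final) in Albumax-supplemented RPMI 1640.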
# HCV inhibitor: HCV inhibition; Huh7.5.1 HCVcc-Cre infection, luciferase reporter, 44 h; Potency, µM (doses to about 41.8 µM), inactives show top-dose activity change, negative = inhibition, usual class: inhibitors; 340,000 compounds, 3.4% hits; AID 651820; also: potency is read from the fitted curve at half-maximal effect
#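 Cells (1,000/well) were plated 4 h before compound, then infected with HCVcc-Cre virus (~0.5 moi). After 44 h further culture, infection was read as luciferase luminescence following a 15 min substrate incubation at room temperature.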
# Numbers without * were called inactive; ? = inconclusive; . = no result given. Unless noted, calls follow the shape of the dose curve; as a rule, active = well fitted inhibition curve with a large enough effect; inconclusive = small, poorly fitted or top-dose-only effect, or another doubt; inactive = no such curve, though single readings can be large or run the other way. % is scaled to controls: 0 for no effect and ±100 for the full control effect.
SMILES,HCMV inh,Pf growth 96h,Pf growth 48h,HCV inhibitor
COc1cc(C(CC(=O)N2CCCC2)c2c(OC)cc(OC)c3c(-c4ccccc4)cc(=O)oc23)cc(OC)c1OC (configuration not stated),-14,3.7µM*,5.2µM*,?
CC(C)(C)NC(=O)NC(=O)COC(=O)Cn1cnc2ccccc2c1=O,25,-3%,12µM*,11%
CCOc1ccc(/C=N/NC(=O)Cc2csc(Nc3cccc(C(F)(F)F)c3)n2)c(OCC)c1,-5,38%,57%,?
O=C(NCc1cccnc1)c1nc(-c2ccccc2)n(-c2ccccc2)n1,-8,3.3µM*,-19%,-20%
Cc1cccc(Nc2ccc([N+](=O)[O-])cc2C(=O)O)c1,-5,10%,9%,5%
COc1ccc(NC(=O)CSC2=NC(=O)CC(C)=N2)cc1,-13,12µM*,19%,3%
CCc1ccccc1NC(=O)c1cc(S(=O)(=O)N2CCCc3ccccc32)ccc1F,-32,.,.,.
N#Cc1cc2ccccc2nc1SCC(=O)Nc1ccc(S(=O)(=O)N2CCCC2)cc1,?,?,9.3µM*,.
CCOC(=O)[C@]12CCCC=C1N(Cc1ccccc1)C(=O)[C@H](CC(=O)N1CCC(c3ccccc3)CC1)C2,39,.,.,.
N#CC(c1ccc(Cl)nn1)c1ccc(Cl)cc1Cl (configuration not stated),-26,.,-10%,11µM*
Cc1ccc(CSCc2ccc(C(=O)NCCc3ccc(Cl)cc3)o2)cc1,-11,.,.,.
CC(C)(C)C(=O)Nc1ccc(C(=O)N/N=C/c2ccccc2OC(=O)c2ccc(Cl)cc2)cc1,-23,?,?,10µM*
COc1ccccc1CCN1COc2c(cc3c(C)c(C)c(=O)oc3c2C)C1,4,.,.,.
CCn1c2ccccc2c2cc(/C=N/NC(=O)c3ccccc3C)ccc21,-23,-5%,?,5.6µM*
CCOC(=O)C1=C(C)c2ccccc2N(C(=O)OC)C1(C)C(=O)OCC (configuration not stated),-3,.,.,-23%
COc1ccc(C2=C(Nc3ccccc3)c3ccccc3C2=O)cc1,35,-93%,1µM*,-9%
CCCC(=O)NC(=S)Nc1ccc(Cl)cn1,-69*,-5%,8%,0%
COc1ccc([C@H]2/C=C\CN(S(=O)(=O)c3cccc4cccnc34)[C@@H](C)C(=O)N2Cc2ccc(F)cc2)cc1,-27,.,.,?
CCOc1ccccc1NC(=O)CN(CCc1ccccc1)S(=O)(=O)c1ccc(C)cc1,-1,.,.,.
CCCCNC(=O)c1cnc2sc(N3CCCCCC3)nn2c1=O,-5,.,.,.
O=C(COc1ccc(-n2ccnc2)cc1)Nc1cccc(Cl)c1,-64*,?,-21%,?
COc1cc(-c2noc(CCC(=O)NC3CCCC3)n2)cc(OC)c1OC,40,5%,-12%,-22%
CC1(C)Cc2ccccc2-c2nnc(-c3ccccc3)n21,-10,.,-9%,?
O=C(NCC1CCCO1)C1CCN(c2ccc(S(=O)(=O)N3CCCC3)cc2)CC1 (configuration not stated),-34,-15%,?,14%
C#Cc1ccc([C@H]2C=C(C(=O)N3CCN(Cc4ccccc4)CC3)O[C@@H](OCc3ccc(CO)cc3)C2)cc1,-76*,2.3µM*,3.3µM*,?
SMILES,HCMV inh,Pf growth 96h,Pf growth 48h,HCV inhibitor
COCCN(C(=O)CCl)C(C(=O)NC1CCCCC1)c1ccccc1C (configuration not stated),-98*,8.3µM*,10µM*,?
Cc1nc(N2CCN(c3ccccn3)CC2)c2c(C)c(C(=O)Nc3ccc(Br)cc3C)sc2n1,?,-28%,2.9µM*,9%
COc1ccc(C(=O)Nc2ccccc2C(=O)NCc2cccnc2)cc1OC,-10,61%,?,11%
OC(COc1ccccc1)CN1CCN(C(c2ccccc2)c2ccccc2)CC1 (configuration not stated),10,19%,?,7.9µM*
Cc1ccccc1-n1ncc2c1CC(C)(C)CC2NC(=O)C1CCC1 (configuration not stated),-29,14%,?,6%
COc1ccc(-c2cc(C)no2)cc1S(=O)(=O)N1CC(C)Oc2ccccc21 (configuration not stated),-12,.,.,.
Cn1c(N)c(C(=O)CSc2nnc(-c3ccccc3F)n2C2CC2)c(=O)n(C)c1=O,18,13%,?,-30%
O=C(NCC(c1cccs1)N1CCOCC1)c1ccc(Cl)cc1 (configuration not stated),-31,0%,-3%,19%
O=C(/C=C/c1ccc([N+](=O)[O-])cc1)Nc1ncc([N+](=O)[O-])s1,-113*,2%,-61%,11µM*
Cc1ccccc1OCc1nc2ccccc2n1Cc1ccccc1Cl,-13,.,.,.
NC(=O)c1ccccc1NC(=O)CC12CC3CC(CC(C3)C1)C2,-39,9.3µM*,-11%,-26%
COc1ccccc1NS(=O)(=O)c1cc(NC(=O)CCC2CCCC2)ccc1N1CCOCC1,-104*,?,?,10%
COCCCN=C1NN=C(c2cc(C)n(Cc3ccco3)c2C)CS1,19,18%,51%,-3%
CC(C)(C)c1ccc(C(=O)Nc2ccccc2NC(=O)c2ccco2)cc1,-20,2%,?,13µM*
COc1ccc(/C=N/Nc2ccccn2)cc1OC,113,-2%,117%,-12%
CC(C)c1ccc(Nc2c(-c3ccc(N(C)C)cc3)nc3cnccn23)cc1,19,.,.,.
Cc1ccc(C(C)C)c(OCC(=O)NNC(=O)Nc2ccccc2)c1,-67*,.,.,-21%
CCOC(=O)c1sc(NC(C)=O)nc1C,21,.,-6%,-25%
COc1ccc(C(=O)Nc2cc(OC)ccc2OC)cc1,15,6%,67%,11µM*
Cc1ccc(NC(=O)CSc2nc(N)cc(N)n2)cc1S(=O)(=O)N1CCOCC1,0,?,-6%,4%
CCSc1nn(CC(=O)Nc2cccc(Cl)c2)c(N)c1S(=O)(=O)c1ccc(OC)cc1,-4,.,.,.
Cc1oc(-c2ccc(Cl)cc2)nc1CN1CCC(C(=O)N2CCN(Cc3ccccc3)CC2)CC1,-32,34%,.,-21%
CC(C)(C)c1csc(NC(=O)c2ccc(Cl)s2)n1,?,.,3.7µM*,8.9µM*
COc1ccc(N2CCC[C@H]2/C=C/C(=O)OC(C)(C)C)cc1,7,.,.,.
O=c1c(Cl)c(N2CCCCC2)cnn1-c1nc2ccccc2[nH]1,-61*,241%,0%,-6%
COc1ccc(-c2onc(C)c2C)cc1S(=O)(=O)NCc1ccc(Br)cc1,0,.,.,.
N#Cc1cccc(C(c2nnnn2CCc2ccccc2)N2CCN(C3CCCCC3)CC2)c1 (configuration not stated),37,?,9%,?
COc1ccc(C)cc1N=Nc1ccc(O)c2ncccc12,-100*,?,2.6µM*,?
O=C(CSc1nc2c(sc3ccccc32)c(=O)n1CCCN1CCCC1)NCc1ccccc1,-19,314%,?,?

# From PubChem BioAssay
